Here are results for 70 molecules from PubChem BioAssay AID1835 (Johns Hopkins Ion Channel Center, 2009).

The whole screen tested about 2,400 compounds, of which about 750 (31%) were called active.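 The calls were made as follows: active = median signal gain over dofetilide-blocked control wells reaching their mean plus 3 SD, so readout 1 at least 0; inactive = the rest.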 The list shows a part of the results.

This experiment deals with Voltage-gated inwardly rectifying potassium channel KCNH2 (Homo sapiens) (UniProt Q12809). The experiment in a line: hERG protection against dofetilide inhibition, confirmation, cell-based, thallium flux, duplicate retest, dofetilide IC70 (AID 1835). The settings on record: hERG cell line, FluxOR thallium flux, dofetilide-blocked; at 10 µM; hits give high values.
Sequence of Voltage-gated inwardly rectifying potassium channel KCNH2 (Homo sapiens) (Q12809 whole entry, looked up): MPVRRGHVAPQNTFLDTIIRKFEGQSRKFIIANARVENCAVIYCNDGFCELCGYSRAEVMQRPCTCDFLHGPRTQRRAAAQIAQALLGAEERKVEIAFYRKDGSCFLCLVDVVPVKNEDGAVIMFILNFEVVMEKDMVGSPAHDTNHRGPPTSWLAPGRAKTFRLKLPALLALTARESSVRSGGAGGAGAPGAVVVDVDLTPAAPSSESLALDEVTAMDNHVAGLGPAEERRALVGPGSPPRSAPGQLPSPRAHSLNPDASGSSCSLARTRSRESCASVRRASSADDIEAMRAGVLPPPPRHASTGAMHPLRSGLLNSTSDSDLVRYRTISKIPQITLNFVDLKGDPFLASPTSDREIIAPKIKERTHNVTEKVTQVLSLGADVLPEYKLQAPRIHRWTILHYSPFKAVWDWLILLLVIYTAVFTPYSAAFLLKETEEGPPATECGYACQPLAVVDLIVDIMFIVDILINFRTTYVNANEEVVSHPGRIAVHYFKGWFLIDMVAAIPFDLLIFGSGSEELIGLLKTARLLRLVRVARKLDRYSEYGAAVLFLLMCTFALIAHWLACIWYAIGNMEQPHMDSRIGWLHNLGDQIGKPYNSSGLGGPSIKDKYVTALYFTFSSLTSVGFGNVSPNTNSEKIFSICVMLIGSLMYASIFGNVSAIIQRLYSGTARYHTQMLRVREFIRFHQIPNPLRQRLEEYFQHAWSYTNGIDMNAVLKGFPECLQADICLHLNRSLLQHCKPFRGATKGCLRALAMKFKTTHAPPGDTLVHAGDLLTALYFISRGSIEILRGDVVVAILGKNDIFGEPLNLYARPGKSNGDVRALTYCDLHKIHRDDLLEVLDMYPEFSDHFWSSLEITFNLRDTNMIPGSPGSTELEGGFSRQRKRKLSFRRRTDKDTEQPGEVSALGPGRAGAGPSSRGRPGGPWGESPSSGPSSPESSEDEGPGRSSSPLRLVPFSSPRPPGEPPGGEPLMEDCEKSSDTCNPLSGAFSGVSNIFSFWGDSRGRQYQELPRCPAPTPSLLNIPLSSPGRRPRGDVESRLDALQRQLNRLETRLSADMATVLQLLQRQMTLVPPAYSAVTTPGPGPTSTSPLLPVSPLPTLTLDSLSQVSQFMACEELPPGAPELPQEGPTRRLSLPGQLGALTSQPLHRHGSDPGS
Consider `Cc1cc(C)c(S(=O)(=O)c2ccccc2)c(OC(=O)c2c(F)cccc2Cl)n1`, for which the activity increase over dofetilide control, less the hit threshold is -30% (inactive). As to `O=C(c1csc(Nc2ccccc2Cl)n1)N1CCCC1`, the activity increase over dofetilide control, less the hit threshold is 6% (active). To `O=C(CSc1ncnc2c1cnn2-c1ccc(Cl)cc1)NCc1ccc2c(c1)OCO2` belongs -2% (inactive). To `O=C(NC(=S)Nc1ccccc1)c1ccc(Br)o1` belongs 5% (active).

Take `COc1ccc(C(CC(=O)N2CCOCC2)c2c(O)cc(OC)cc2OC)cc1` (stereo not given): the activity increase over dofetilide control, less the hit threshold is -13% (inactive). The same measure for `Cc1ccccc1NC(=O)CSc1ccsc1[N+](=O)[O-]`: -6% (inactive); for `CCOc1cc(N2CCCC2)ccc1[N+](=O)[O-]`: -3% (inactive); for `CCC1(c2ccc(Cl)cc2)NC(=S)N(c2ccc(C)cc2)N1` (stereo not given): 66% (active). To `COc1ccc(CCNC(=O)Cn2c(=O)n(-c3ccc(F)cc3)c(=O)c3sccc32)cc1OC` belongs -10% (inactive). In the case of `CSc1nc(-c2ccccc2)[nH]c(=S)c1C(C)=O`, the activity increase over dofetilide control, less the hit threshold is 61% (active). To `O=C(CN1C(=O)NC(Cc2ccccc2)C1=O)Nc1ccccc1OC(F)F` (stereo not given) belongs -10% (inactive); to `COc1cc(NC(=O)CCCOc2ccc(Cl)cc2Cl)c(C(=O)O)cc1OC`, -6% (inactive); to `O=C(NC(=S)NNC(=O)[C@H]1C[C@@H]1c1ccccc1)c1cccc(F)c1`, -14% (inactive).

As to `CCCCCC(=O)NNC(=S)NC(=O)c1ccc([N+](=O)[O-])cc1`, the activity increase over dofetilide control, less the hit threshold is -24% (inactive).

Turning to `C/C(=C\C(=O)c1ccncc1)Nc1ccccc1O`, the activity increase over dofetilide control, less the hit threshold is -7% (inactive). The same measure for `O=C(COC(=O)C1CCC(=O)N1)Nc1cc(Cl)ccc1Cl` (stereo not given): -13% (inactive). Consider `Cc1ccc(-c2nc(CSCC(=O)N3CCOCC3)c(C)o2)cc1`, for which the activity increase over dofetilide control, less the hit threshold was -9% (inactive). The same measure for `CC(CCc1ccccc1)NC(=S)NC(=O)c1ccco1` (stereo not given): 28% (active).

For the molecule `O=C(NCc1cccnc1)Nc1ccc2c(c1)OCO2`, the activity increase over dofetilide control, less the hit threshold was -19% (inactive). In the case of `O=C(COC(=O)c1cc[n+]([O-])cc1)Nc1cc([N+](=O)[O-])ccc1Cl`, the activity increase over dofetilide control, less the hit threshold was -20% (inactive).

Regarding `CCCCc1cc(=O)oc2c(C)c(OCC(=O)NCc3ccccn3)ccc12`, the activity increase over dofetilide control, less the hit threshold is -9% (inactive).

Regarding `Cc1nnc2ccc(-c3cccc(NC(=O)c4ccc(Cl)nc4)c3)nn12`, the activity increase over dofetilide control, less the hit threshold is -12% (inactive). To `Cc1ccc(OC(=O)c2ccc(Br)o2)cc1` belongs 37% (active); to `COc1ccc(CC(=O)Nc2ccc(-c3noc(-c4ccccc4OC)n3)cc2)cc1`, -18% (inactive). On to `CCc1ccc2nc(NC(=O)c3cc(C)on3)sc2c1`, for which the activity increase over dofetilide control, less the hit threshold was 10% (active). `COc1nnc(-c2ccc(C)c(S(=O)(=O)NC(C)(C)CO)c2)c2ccccc12`: the activity increase over dofetilide control, less the hit threshold was -17% (inactive). To `O=C(O)CCCN1C(=O)C2C3c4ccccc4C(c4ccccc43)[C@@H]2C1=O` (stereo not given in full) belongs -15% (inactive); to `CC1CCc2sc(-c3n[nH]c(=S)o3)cc2C1` (stereo not given), 9% (active); to `Cc1ccc(S(=O)(=O)N(C)C)cc1NC(=S)NC(C)CCCC(C)C` (stereo not given), -30% (inactive). To `CC(C)C(=O)N(c1ccc(F)cc1)C1C=CS(=O)(=O)C1` (stereo not given) belongs -20% (inactive); to `CN(Cc1ccccc1)C(=O)CCc1ccccc1`, 12% (active). The same measure for `CCOC(=O)C(=CNc1cc(C)ccc1[N+](=O)[O-])C(=O)OCC`: -17% (inactive).

As to `CC(NC(=O)NC1CCCCC1)c1ccc2c(c1)OCO2` (stereo not given), the activity increase over dofetilide control, less the hit threshold is 1% (active).

Regarding `C/C(=N\NC(=O)c1ccc(Cl)cc1)c1ccc(Br)s1`, the activity increase over dofetilide control, less the hit threshold was -11% (inactive). The same measure for `COc1ccc(C(=O)Nc2ccc(-n3nncc3C(C)(C)C)cc2)cc1`: -4% (inactive); for `COc1ccc(N(CC(=O)N2CCN(Cc3ccccc3)CC2)S(C)(=O)=O)cc1OC`: -3% (inactive); for `CCN(CC)c1ccc(NC(=S)NC(=O)c2ccco2)cc1`: 48% (active). With `Cc1ccc2c(CN3CCOCC3)cc(=O)oc2c1`, the activity increase over dofetilide control, less the hit threshold is -14% (inactive). Take `Cc1ccc(C(C)C)cc1S(=O)(=O)NC1CC(C)(C)NC(C)(C)C1`: the activity increase over dofetilide control, less the hit threshold is -15% (inactive). To `COc1ccc2ncc(OC(C)=O)cc2c1` belongs -14% (inactive). To `CCOc1ccc2nc(/N=C/c3nc(-c4ccccc4)oc3O)sc2c1` belongs 4% (active). The same measure for `CCCCn1nc(NC(=O)COC)c2cc3ccc(C)cc3nc21`: -22% (inactive); for `O=C(CCNS(=O)(=O)c1ccc(Cl)cc1)OCC(=O)N1CCN(C(=O)c2ccco2)CC1`: -17% (inactive); for `Cc1nn(C)cc1C(=O)Nc1ccc2c(c1)OCCO2`: -8% (inactive). As to `O=C(NC(=S)Nc1nc2c(s1)CSc1ccccc1-2)c1ccccc1`, the activity increase over dofetilide control, less the hit threshold was 21% (active). To `C=CCNC(=S)Nc1sc2c(c1C(=O)OCC)CC(C(C)C)OC2` (stereo not given) belongs -4% (inactive); to `O=C(O)CCCCn1c(SCc2ccccc2Cl)nc2ccsc2c1=O`, 4% (active); to `Cc1cccc(C)c1NC(=O)Cn1cnc2c(=O)n(C)c(=O)n(C)c21`, -17% (inactive). The same measure for `CCC1(c2ccc(Cl)cc2)NC(=S)N(c2ccc(C)c(C)c2)N1` (stereo not given): 100% (active).

Turning to `O=C1NC(=S)/C(=C\c2ccc(-c3ccccc3Cl)o2)S1`, the activity increase over dofetilide control, less the hit threshold is -23% (inactive). Turning to `O=C(Cn1c(=O)c2cccn2c2ccccc21)NCCc1ccc(Cl)cc1`, the activity increase over dofetilide control, less the hit threshold is -16% (inactive).

Regarding `CC12CCC3(CO)COC(c4ccccc4O1)C2C3` (stereo not given), the activity increase over dofetilide control, less the hit threshold is -5% (inactive). To `Cc1ccc(C(C)C)c(OCc2n[nH]c(=S)o2)c1` belongs -4% (inactive); to `COc1ccccc1C(=O)NNC(=O)C(=O)Nc1cccc(Cl)c1C`, 100% (active). The same measure for `O=S(=O)(NC(=S)NC1CCCCC1)c1ccc(Cl)cc1`: 10% (active).

Take `N#Cc1ccccc1OCCN1C(=O)c2ccccc2C1=O`: the activity increase over dofetilide control, less the hit threshold was -4% (inactive). The same measure for `COc1ccc(OCC(=O)NNC(=O)C(=O)Nc2ccc(C)cc2)cc1`: -11% (inactive); for `COc1ccc(CCn2c(S)nc3ccccc3c2=O)cc1`: 6% (active). `Cc1ccc(Nc2nc(C)cs2)cc1`: the activity increase over dofetilide control, less the hit threshold is -16% (inactive).

Consider `CCOCCCNC(=O)C(NC(=O)Cc1cccs1)c1ccc(C)cc1` (stereo not given), for which the activity increase over dofetilide control, less the hit threshold is -21% (inactive). As for `OC(COC(c1ccccc1)c1ccccc1)CN1CCCCC1` (stereo not given), the activity increase over dofetilide control, less the hit threshold was -18% (inactive).

For the molecule `O=S(=O)(c1ccc(F)c(F)c1)N1CCN(c2ncccn2)CC1`, the activity increase over dofetilide control, less the hit threshold was -9% (inactive). To `S=c1[nH]nc(-c2ccccn2)n1/N=C/c1ccc(-c2ccccc2Br)o1` belongs -16% (inactive); to `CCOc1ccc(NC(=O)CS(=O)CC(=O)NC2CCCc3ccccc32)cc1` (stereo not given), -7% (inactive); to `COCCCN1C(=O)C(=O)/C(=C(/O)c2ccc(S(=O)(=O)N3CCOCC3)cc2)C1c1ccc(F)cc1` (stereo not given), -5% (inactive).

Take `CCCCOC(=O)Nc1nnc(C(C)C)s1`: the activity increase over dofetilide control, less the hit threshold was -14% (inactive). The same measure for `CCc1cc2cc(C)cc(C)c2[nH]c1=S`: 14% (active); for `CC(Oc1ccccc1F)C(=O)NC1CCS(=O)(=O)C1` (stereo not given): -9% (inactive). As to `COc1ccc(N2CCN(S(=O)(=O)c3ccc(Br)s3)CC2)cc1`, the activity increase over dofetilide control, less the hit threshold is -14% (inactive).

Turning to `O=C(O)CN1C(=O)C(=O)N(Cc2ccc(C(F)(F)F)cc2)C1=O`, the activity increase over dofetilide control, less the hit threshold is 6% (active).
